Compound activity from PubChem.
USP30 inh – blocks human USP30 ubiquitin-rhodamine cleavage | Q70CQ3 | AID 1645860 | hit rate 5.3% among 47,000 | inhibition, % at 25 µM | purified USP30, Ub-rhodamine cleavage fluorescence
USP17 inh – blocks human USP17 ubiquitin-rhodamine cleavage; A8MUK1; AID 1645855; purified USP17, Ub-rhodamine cleavage fluorescence, 3 h; hit rate 6.5% among 47,000; inhibition, % at 50 µM
Target sequence (A8MUK1 whole entry, looked up): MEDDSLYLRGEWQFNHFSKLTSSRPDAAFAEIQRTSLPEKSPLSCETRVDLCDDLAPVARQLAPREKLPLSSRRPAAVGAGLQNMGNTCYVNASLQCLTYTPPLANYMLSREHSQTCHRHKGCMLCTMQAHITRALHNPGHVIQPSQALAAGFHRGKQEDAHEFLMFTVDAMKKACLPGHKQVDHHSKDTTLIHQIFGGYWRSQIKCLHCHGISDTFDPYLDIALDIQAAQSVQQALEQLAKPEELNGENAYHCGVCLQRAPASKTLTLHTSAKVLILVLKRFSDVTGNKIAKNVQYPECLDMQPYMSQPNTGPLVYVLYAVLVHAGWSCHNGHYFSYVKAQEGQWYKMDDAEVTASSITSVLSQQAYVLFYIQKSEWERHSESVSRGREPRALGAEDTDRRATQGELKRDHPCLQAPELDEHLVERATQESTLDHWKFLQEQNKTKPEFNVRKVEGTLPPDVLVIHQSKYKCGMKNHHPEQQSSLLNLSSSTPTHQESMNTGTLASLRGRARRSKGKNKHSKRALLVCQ
USP28 inh – blocks human USP28 ubiquitin-rhodamine cleavage; Q96RU2; inhibition, % at 25 µM; purified USP28, Ub-rhodamine cleavage fluorescence, 30 min; hit rate 3% among 47,000
OTUD3 block – inhibitors of human OTUD3 deubiquitinase; Q5T2D3; purified OTUD3, Ub-rhodamine fluorescence, 2 h; inhibition, % at 25 µM; hit rate 0.7% among 47,000; AID 1645858
* hit, by the source's call; i = inactive; x = no result given. Rows were chosen to be rich in hits. Some 12% of all compounds tested hit in one or more screens of this group. Cut-off read from the data, not from the text of the source: active = inhibition above about 30%; inactive = the rest.

SMILES	USP30 inh	USP17 inh	USP28 inh	OTUD3 block
COc1ccc(/C=C/C(=O)N(Cc2ccc(Cl)cc2)C2CCS(=O)(=O)C2)cc1 (centres undefined)	-5	-12	-10	-6
CCN(CC)C(=O)c1sc(NC(=O)/C=C/c2c(F)cccc2Cl)c(C#N)c1C	-29	62*	17	23
O=C(Nc1ccc(Cl)cc1)C1Cn2ccnc2C2(CCNCC2)O1 (centres undefined)	x	0	x	1
CCCN1CCC(N2CC3(CCN(S(=O)(=O)c4ccccc4)C3)C2)CC1	-218	-70	-59	-45
Cc1c(-c2ccc(C#N)cc2)oc2ccc(Br)cc2c1=O	-4	70*	0	-1
CCc1ccc(NC(=O)C2CCN(c3ccc(-c4ccccc4)nn3)CC2)cc1	21	11	12	8
Cc1sc2ccn(C)c(=O)c2c1C(=O)NC1CCCC1	3	62*	28	9
COc1cc(C(=O)Nc2ccc(-c3csc(C)n3)cc2)cc(OC)c1OC	-32	-9	78*	-8
COc1ccc(CCNC(=O)c2ccc(Cn3c(=O)c4ccccc4n(CC(=O)Nc4cc(C)[nH]n4)c3=O)cc2)cc1OC	65*	66*	9	8
Cc1cccc(NC(=O)Cn2c(C)nc3c(c2=O)CCN(Cc2ccccc2)C3)c1C	-2	30*	0	-15
C[C@@H]1O[C@@H](O[C@H]2[C@H](O[C@H]3[C@H](O[C@H]4CC[C@@]5(C)[C@@H](CC[C@]6(C)[C@@H]5CC=C5[C@@H]7CC(C)(C)CC(=O)[C@]7(C)CC[C@]56C)[C@@]4(C)CO)O[C@H](C(=O)O)[C@@H](O)[C@@H]3O)OC[C@@H](O)[C@@H]2O)[C@H](O)[C@H](O)[C@H]1O	53*	32*	49*	19
Cc1cccc(C(=O)NC(Cc2ccccc2)c2nc3ccccc3n2C)c1 (centres undefined)	45*	x	10	14
CC(CCc1ccccc1)NC(=O)COc1ccc(Cl)c(Cl)c1 (centres undefined)	27	25	31*	22
O=C(NC1CCCC1)c1ccc2noc(-c3ccc(Cl)cc3)c2c1	-36	39*	-11	-6
Cc1ccc(OCC(=O)Nc2onc3c2CCCC3)cc1C	21	6	30*	11
COc1ccc(-c2cc3c(=O)n(CC(=O)Nc4ccccc4C)ccn3n2)cc1	31*	36*	6	10
COc1cccc(NC(=O)C(C)OC(=O)c2ccc(NS(=O)(=O)c3ccc(F)c(F)c3)cc2)c1 (centres undefined)	-38	-52	-6	-4
O=C(Nc1cc(-c2ccccn2)no1)c1cccc(F)c1	4	4	7	-1
Cc1ccccc1-n1nc2c(c1NC(=O)c1ccc(F)c(F)c1)CS(=O)(=O)C2	-2	-8	-4	-5
CC1CC(=O)Nc2ccccc2N1S(=O)(=O)c1ccc(C#N)cc1 (centres undefined)	55*	2	21	9
Cc1nc(SCC(=O)Nc2ccc(C)c(Cl)c2)c2oc3ccccc3c2n1	39*	44*	11	11
N#Cc1cccnc1N1CCN(C(=O)Nc2cccc3ccccc23)CC1	-26	77*	1	11
CC(C)C[C@H](NC(=O)OC(C)(C)C)C(=O)N1CCC(C(=O)N[C@H](C(=O)O)C(C)C)CC1	28	11	13	9
Cc1ccc(-c2cc(C(=O)Nc3cc(C)ccc3C)[nH]n2)c(O)c1	-40	34*	-5	9
CC(=O)Nc1ccc(O)c(-c2nc3cc(C)ccc3o2)c1	-39	51*	9	10
SMILES	USP30 inh	USP17 inh	USP28 inh	OTUD3 block
c1ccc(-c2n[nH]c(C3CCCN3)n2)cc1 (centres undefined)	-2	-10	-4	3
Cc1cc(NC(=O)Cn2c(=O)n(CC3CCC(C(=O)NCCc4ccccc4)CC3)c(=O)c3ccccc32)n[nH]1 (centres undefined)	45*	58*	30	36*
CN(C)c1nc2c(c(=O)[nH]c(=O)n2C)n1CC(=O)c1ccccc1	x	3	x	-4
Nc1nc(N2CCC3(CC2)OCCO3)ncc1C(=O)Nc1ccccc1	-2	-4	0	-3
O=C(Nc1ccc(F)cc1)c1cc2ccccc2[nH]c1=O	x	21	x	0
O=C1C=C(O)c2c(O)cccc2C1=O	-28	92*	51*	14
Cc1ccccc1C(=O)Nc1ccc2c(c1)Sc1ncccc1C(=O)N2C	-51	5	-7	-8
CCOc1ccccc1NC(=O)Nc1nnc2cccc(Cl)n12	-313	x	-67	-74
COCCn1cnc2c1c(=O)n(CC(=O)Nc1ccc(C)cc1Cl)c(=O)n2Cc1ccccc1	6	0	-10	-4
O=C(C(c1ccccc1)c1ccccc1)N1CCC(c2nc3c(nnn3Cc3c(F)cccc3Cl)c(=O)[nH]2)CC1	44*	51*	38*	16
O=C(c1ccc2ncccc2c1)N1CCOC(c2cccc(Cc3cccc(Cl)c3)n2)C1 (centres undefined)	-23	-4	15	1
CC(C)C(=O)N[C@H]1C[C@H]2CN(C)c3ccccc3CN2C1	-39	-23	-30	-7
